Drawing on PubChem BioAssay (NCATS), this text covers Potency for 10 compounds.

Results filed as inconclusive are left out. A call without a number means that no potency is given here. Calls of active or inactive are those of the source. Calls follow the shape of the dose curve; as a rule, active = well fitted inhibition curve with a large enough effect; inconclusive = small, poorly fitted or top-dose-only effect; inactive = flat fitted curve, though single readings scatter.
Potency is read from the fitted curve at half-maximal effect.

One assay concerns CP305. The assay can be described thus: qHTS profiling for inhibitors of Plasmodium falciparum proliferation (AID 504749). Also: nearly all actives have a fitted effect of over 60% in size. The following applies: P. falciparum in erythrocytes, SYBR Green DNA, 72 h; series mostly up to 28.7 µM. A digest of the protocol: (§1)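 Each compound contacts P. falciparum-infected red blood cells for 72 h at 37 C; lysis buffer (Tris, EDTA, saponin, Triton X, SYBR Green I) is added and fluorescence measured next morning; values normalized to controls.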
(In qHTS, concentration-response curves come from the screen itself.)
As for `CO/N=C(/C(=O)N[C@@H]1C(=O)N2C(C(=O)O)=CCS[C@H]12)c1csc(N)n1`, the Potency result is “inactive”.

`Cc1cc(CC(C)CC(C)(C)C)n(O)c(=O)c1` (stereo not given): the Potency was 2390 nM (active).

Consider `CC1CCC(C(C)C)C(OC(=O)c2ccccc2O)C1` (stereo not given), for which the Potency entry was “inactive”.

For the compound `CCC(=O)O[C@@H](OP(=O)(CCCCc1ccccc1)CC(=O)N1C[C@H](C2CCCCC2)C[C@H]1C(=O)O)C(C)C` (stereo not given in full), the Potency result is “inactive”.

For the compound `CC(=O)O[C@@]12CO[C@@H]1C[C@H](O)[C@@]1(C)C(=O)[C@H](O)C3=C(C)[C@@H](OC(=O)C(O)[C@@H](NC(=O)OC(C)(C)C)c4ccccc4)C[C@@](O)([C@@H](OC(=O)c4ccccc4)[C@H]21)C3(C)C` (stereo not given in full), the Potency was 42.6 nM (active).

In the case of `CC1(C)S[C@@H]2[C@H](NC(=O)COc3ccccc3)C(=O)N2[C@H]1C(=O)O`, the Potency entry is “inactive”.

For `CCN1/C(=C/C=C/C=C/c2sc3ccccc3[n+]2CC)Sc2ccccc21`, the Potency was 10700 nM (active).

With `Nc1nc(Cl)nc2c1ncn2C1CC(O)C(CO)O1` (stereo not given), the Potency entry was “inactive”.

On to `O=NCc1ccc([N+](=O)[O-])o1`, for which the Potency entry is “inactive”.

The subject of the next assay is CP315. The assay is described as above. Particulars: P. falciparum in erythrocytes, SYBR Green DNA, 72 h; series mostly up to 28.7 µM. In short, it runs like this: as §1
On to `CO/N=C(/C(=O)N[C@@H]1C(=O)N2C(C(=O)O)=CCS[C@H]12)c1csc(N)n1`, for which the Potency entry was “inactive”.

On to `Cc1cc(CC(C)CC(C)(C)C)n(O)c(=O)c1` (stereo not given), for which the Potency is 3380 nM (active).

Take `CC1CCC(C(C)C)C(OC(=O)c2ccccc2O)C1` (stereo not given): the Potency entry was “inactive”.

In the case of `CCC(=O)O[C@@H](OP(=O)(CCCCc1ccccc1)CC(=O)N1C[C@H](C2CCCCC2)C[C@H]1C(=O)O)C(C)C` (stereo not given in full), the Potency result is “inactive”.

For `CC(=O)O[C@@]12CO[C@@H]1C[C@H](O)[C@@]1(C)C(=O)[C@H](O)C3=C(C)[C@@H](OC(=O)C(O)[C@@H](NC(=O)OC(C)(C)C)c4ccccc4)C[C@@](O)([C@@H](OC(=O)c4ccccc4)[C@H]21)C3(C)C` (stereo not given in full), the Potency is 33.8 nM (active).

For the compound `CC1(C)S[C@@H]2[C@H](NC(=O)COc3ccccc3)C(=O)N2[C@H]1C(=O)O`, the Potency result was “inactive”.

Regarding `CCN1/C(=C/C=C/C=C/c2sc3ccccc3[n+]2CC)Sc2ccccc21`, the Potency is 12000 nM (active).

For `Nc1nc(Cl)nc2c1ncn2C1CC(O)C(CO)O1` (stereo not given), the Potency entry is “inactive”.

As to `O=NCc1ccc([N+](=O)[O-])o1`, the Potency result was “inactive”.

Another assay relates to CP325. The description is as above. Particulars: P. falciparum in erythrocytes, SYBR Green DNA, 72 h; series mostly up to 28.7 µM. In short, it runs like this:
as §1
As to `CO/N=C(/C(=O)N[C@@H]1C(=O)N2C(C(=O)O)=CCS[C@H]12)c1csc(N)n1`, the Potency entry was “inactive”.

For the compound `Cc1cc(CC(C)CC(C)(C)C)n(O)c(=O)c1` (stereo not given), the Potency was 2390 nM (active).

Regarding `CC1CCC(C(C)C)C(OC(=O)c2ccccc2O)C1` (stereo not given), the Potency entry was “inactive”.

As for `CO[C@@H]1[C@@H](OC2OC(C)C(OC3CC(C)(O)C(OC(=O)CC(C)C)C(C)O3)C(N(C)C)C2O)[C@@H](CC=O)C[C@@H](C)C(=O)/C=C\C2O[C@H]2C[C@@H](C)OC(=O)C[C@H]1OC(C)=O` (stereo not given in full), the Potency was 2690 nM (active).

Regarding `CCC(=O)O[C@@H](OP(=O)(CCCCc1ccccc1)CC(=O)N1C[C@H](C2CCCCC2)C[C@H]1C(=O)O)C(C)C` (stereo not given in full), the Potency entry is “inactive”.

On to `CC1(C)S[C@@H]2[C@H](NC(=O)COc3ccccc3)C(=O)N2[C@H]1C(=O)O`, for which the Potency entry was “inactive”.

In the case of `Nc1nc(Cl)nc2c1ncn2C1CC(O)C(CO)O1` (stereo not given), the Potency entry is “inactive”.

As to `O=NCc1ccc([N+](=O)[O-])o1`, the Potency result is “inactive”.

The next assay deals with CP329. Described as above. The following applies: P. falciparum in erythrocytes, SYBR Green DNA, 72 h; series mostly up to 28.7 µM. In short, it runs like this:
as §1
For the compound `CO/N=C(/C(=O)N[C@@H]1C(=O)N2C(C(=O)O)=CCS[C@H]12)c1csc(N)n1`, the Potency result is “inactive”.

As for `Cc1cc(CC(C)CC(C)(C)C)n(O)c(=O)c1` (stereo not given), the Potency was 1900 nM (active).

On to `CC1CCC(C(C)C)C(OC(=O)c2ccccc2O)C1` (stereo not given), for which the Potency entry is “inactive”.

Consider `CCC(=O)O[C@@H](OP(=O)(CCCCc1ccccc1)CC(=O)N1C[C@H](C2CCCCC2)C[C@H]1C(=O)O)C(C)C` (stereo not given in full), for which the Potency entry is “inactive”.

With `CC(=O)O[C@@]12CO[C@@H]1C[C@H](O)[C@@]1(C)C(=O)[C@H](O)C3=C(C)[C@@H](OC(=O)C(O)[C@@H](NC(=O)OC(C)(C)C)c4ccccc4)C[C@@](O)([C@@H](OC(=O)c4ccccc4)[C@H]21)C3(C)C` (stereo not given in full), the Potency was 33.8 nM (active).

Regarding `CC1(C)S[C@@H]2[C@H](NC(=O)COc3ccccc3)C(=O)N2[C@H]1C(=O)O`, the Potency result was “inactive”.

With `CCN1/C(=C/C=C/C=C/c2sc3ccccc3[n+]2CC)Sc2ccccc21`, the Potency was 6750 nM (active).

For the compound `Nc1nc(Cl)nc2c1ncn2C1CC(O)C(CO)O1` (stereo not given), the Potency entry is “inactive”.

As to `O=NCc1ccc([N+](=O)[O-])o1`, the Potency result was “inactive”.

Another assay concerns CP335. Described as above. Particulars: P. falciparum in erythrocytes, SYBR Green DNA, 72 h; series mostly up to 28.7 µM. A digest of the protocol:
as §1
As to `CO/N=C(/C(=O)N[C@@H]1C(=O)N2C(C(=O)O)=CCS[C@H]12)c1csc(N)n1`, the Potency result was “inactive”.

On to `Cc1cc(CC(C)CC(C)(C)C)n(O)c(=O)c1` (stereo not given), for which the Potency was 1690 nM (active).

Consider `CC1CCC(C(C)C)C(OC(=O)c2ccccc2O)C1` (stereo not given), for which the Potency entry was “inactive”.

On to `CO[C@@H]1[C@@H](OC2OC(C)C(OC3CC(C)(O)C(OC(=O)CC(C)C)C(C)O3)C(N(C)C)C2O)[C@@H](CC=O)C[C@@H](C)C(=O)/C=C\C2O[C@H]2C[C@@H](C)OC(=O)C[C@H]1OC(C)=O` (stereo not given in full), for which the Potency is 6750 nM (active).

Turning to `CCC(=O)O[C@@H](OP(=O)(CCCCc1ccccc1)CC(=O)N1C[C@H](C2CCCCC2)C[C@H]1C(=O)O)C(C)C` (stereo not given in full), the Potency result is “inactive”.

Consider `CC(=O)O[C@@]12CO[C@@H]1C[C@H](O)[C@@]1(C)C(=O)[C@H](O)C3=C(C)[C@@H](OC(=O)C(O)[C@@H](NC(=O)OC(C)(C)C)c4ccccc4)C[C@@](O)([C@@H](OC(=O)c4ccccc4)[C@H]21)C3(C)C` (stereo not given in full), for which the Potency is 21.3 nM (active).

On to `CC1(C)S[C@@H]2[C@H](NC(=O)COc3ccccc3)C(=O)N2[C@H]1C(=O)O`, for which the Potency result was “inactive”.

Take `CCN1/C(=C/C=C/C=C/c2sc3ccccc3[n+]2CC)Sc2ccccc21`: the Potency was 1070 nM (active).

For `Nc1nc(Cl)nc2c1ncn2C1CC(O)C(CO)O1` (stereo not given), the Potency result was “inactive”.

As to `O=NCc1ccc([N+](=O)[O-])o1`, the Potency result is “inactive”.
